Active and inactive are the calls of the source. The calls were made as follows: active = hit-call score of the fitted dose curve at least 0.9, where 1 is the maximum; inactive = score below 0.9.
assay: CCTE_Shafer_MEA_acute_burst_percentage_std: CCTE's Neural Acute Assay for Standard Deviation of Burst Percentage, Shafer Lab (AID 2284018);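 also: fitted in the negative direction so actives lower burst percentage SD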
Method: CCTE_Shafer_MEA_acute assay is conducted using Axion Biosystems 48 well microelectrode array (MEA) plates and Maestro recording system. Each well of the MEA plate contains a grid of 16 microelectrodes embedded in the culture surface. Electrically active cells, such as neurons, can be cultured over the electrodes, and electrical activity in these cells can be recorded extracellularly. The spontaneous firing of neurons is captured from each electrode on a microsecond timescale providing both temporally and spatially precise data. […] The CCTE_Shafer_MEA_acute assay uses primary cultures of rat cortical neurons. As these cultures mature over time, neural networks develop functional activity and form cohesive networks in which electrical activity can be highly coordinated. Baseline 40-minute recordings are made on days post-plating 13 or 15, followed by a secondary 40-minute recording after chemical exposure.CCTE_Shafer_MEA_acute_burst_percentage_std is a component of the CCTE_Shafer_MEA_acute assay. It measures the percentage of spikes (action potential firing) in a single-electrode burst (temporally-clustered groups of spikes) as the number of spikes in bursts divided by the total number of spikes during a recording in a microelectrode array (MEA) using Axion Biosystems Maestro 768 channel amplifier with the AxIS adaptive spike detector. The standard deviation of the burst percentages across electrodes is calculated to report a well-level value. The recordings before and after chemical treatment are used to calculate a percent change in the standard deviation of the burst percentage in each well.Data from the assay component CCTE_Shafer_MEA_acute_burst_percentage_std was analyzed into 1 assay endpoint. This assay endpoint, CCTE_Shafer_MEA_acute_burst_percentage_std, was analyzed in the negative analysis fitting direction relative to DMSO as the negative control and baseline of activity. Using a type of functional reporter, gain or loss-of-signal activity can be used to understand electrical activity.
Spontaneous activity in the cortical cultures was recorded using an Axion Biosystems Maestro 768 channel amplifier and Axion Integrated Studios (AxIS) v1.8 (or later) software. The amplifier recorded from all channels simultaneously (gain = 1200 x; sampling rate = 12.5 kHz/channel): raw signals were filtered with a Butterworth band-pass filter (300-5000 Hz), which filters out slower local field potentials leaving only fast potentials, i.e., "spikes", arising from extracellular currents associated with action potentials (Pine 2006; Wheeler and Nam 2011). On-line spike detection of filtered signals was conducted with the AxIS adaptive spike detector, using a threshold of 8x the root mean squared (rms) noise on each channel. Any electrodes with rms noise levels greater than 5 uV were grounded (e.g., no data were recorded). Once grounded, an electrode was grounded for the duration of the experiment. All recordings were conducted at 37 C. Wells were deemed usable if on the day of the exposure >/= 10 electrodes were active (defined as >/= 5 spikes/min). On DIV 13 or 15, a minimum of three wells from one cortical culture preparation were treated with each compound (0.03-40 uM). Prior to recording baseline activity, each mwMEA plate was placed in the Maestro at 37 C and allowed to sit for 20 min while firing rates stabilized. Baseline activity (40 min) was recorded before the addition of each compound. An additional 40 min of spontaneous activity was recorded in the presence of each compound. Changes in network parameters relative to baseline were assessed following compound treatment.

| SMILES | outcome | AC50 |
| --- | --- | --- |
| Cc1cc(SC2=C(O)C[C@@](CCc3ccc(N)cc3)(C(C)C)OC2=O)c(C(C)(C)C)cc1CO | inactive | – |
| Cc1c(C)c2c(c(C)c1O)CCC(C)(COc1ccc(CC3SC(=O)NC3=O)cc1)O2 (stereo not drawn) | – | 33.1 µM (active) |
| CCN(CC)CCOc1ccc(C(=C(Cl)c2ccccc2)c2ccccc2)cc1 | – | 29.1 µM (active) |
| COC(=O)[C@H]1[C@H]2C[C@@H]3c4[nH]c5cc(OC)ccc5c4CCN3C[C@H]2C[C@@H](OC(=O)c2cc(OC)c(OC)c(OC)c2)[C@@H]1OC | inactive | – |
| Oc1ccc(O)cc1 | inactive | – |
| CN(C)CCCN1c2ccccc2Sc2ccc(Cl)cc21 | – | 31.6 µM (active) |
| CSc1ccc(Oc2ccc(S(N)(=O)=O)cc2CN(C)C)cc1C | – | 32.1 µM (active) |
| NC(=Nc1ccccc1)Nc1ccccc1 | inactive | – |
| CC1=C(C)S(=O)(=O)CCS1(=O)=O | inactive | – |
| O=C(O)CN(CC(=O)O)CC(=O)O | inactive | – |
| CC(C)NCC(O)c1ccc(O)c(O)c1 (stereo not drawn) | inactive | – |
| Cc1cc(Cc2ccc(N)c(C)c2)ccc1N | inactive | – |
| O=C(N[C@@H](c1ccccc1)[C@@H]1CCCCN1)c1cccc(C(F)(F)F)c1Cl | inactive | – |
| Nc1nc(=S)c2[nH]cnc2[nH]1 | inactive | – |
| c1ccc2occc2c1 | inactive | – |
| CC(N)=O | inactive | – |
| COc1ccc(OC(F)(F)F)cc1CN[C@H]1CCCN[C@H]1c1ccccc1 | – | 4.15 µM (active) |
| O=C1OC(c2ccc(O)cc2)(c2ccc(O)cc2)c2ccccc21 | inactive | – |
| CN(C)C(=O)NC1(c2ccccc2)CCN(CC[C@@]2(c3ccc(F)c(F)c3)CN(C(=O)c3ccccc3)CCO2)CC1 | inactive | – |
| C/C=C/c1ccc(OC)cc1 | inactive | – |
| CCCC(=O)O | inactive | – |
| CCCCC(CC)COP(=O)(OCC(CC)CCCC)OCC(CC)CCCC (stereo not drawn) | inactive | – |
| CCc1cc(C2=C(C(=O)O)N(c3ccccc3C(F)(F)F)S(=O)(=O)c3ccccc32)cc2c1OCO2 | inactive | – |
| CC(C)COC(=O)CCCCC(=O)OCC(C)C | inactive | – |
| Cc1ccc(-c2cc(C(F)(F)F)nn2-c2ccc(S(N)(=O)=O)cc2)cc1 | inactive | – |
| Cc1ccc(C(C)(C)C)c(O)c1 | inactive | – |
| OCC(CO)n1cnc(-c2ccc(F)cc2)c1-c1ccnc(Oc2ccccc2)n1 | inactive | – |
| CN(C)C(=O)NC1(c2ccccc2)CCN(CCC[C@]2(c3ccc(Cl)c(Cl)c3)CCCN(C(=O)c3ccccc3)C2)CC1 | – | 1.83 µM (active) |

From PubChem BioAssay (EPA / NIEHS)
